Most compounds without a hit are left out; they make up all but 2.1% or so of the library.
m-calpain inh: inhibitors of pig calpain II, primary screen, biochemical, fluorogenic peptide substrate, 1536-well; hit rate 0.37% among 220,000; purified calpain II, 30 min; inhibition, % at 16 µM; AID 1236, 2008;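 active = inhibition above about 50%, limit read from the data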
ROMK primary: ROMK potassium channel modulators, primary screen, cell-based, thallium flux, MLSMR library | ATP-sensitive inward rectifier potassium channel 1 (Homo sapiens), P48048 | Tet-inducible ROMK, thallium flux fluorescence; actives lie on both sides | B-score at 10 µM | hit rate 2% among 130,000 | AID 1918, 2009;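 active = signal ratio slope over the read window, or its plate-corrected B-score, at least 3 SD from the plate mean, either direction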;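 note: B-score of the F/F0 ratio slope over 7 to 12 s after thallium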
Target sequence (P48048 whole entry, looked up): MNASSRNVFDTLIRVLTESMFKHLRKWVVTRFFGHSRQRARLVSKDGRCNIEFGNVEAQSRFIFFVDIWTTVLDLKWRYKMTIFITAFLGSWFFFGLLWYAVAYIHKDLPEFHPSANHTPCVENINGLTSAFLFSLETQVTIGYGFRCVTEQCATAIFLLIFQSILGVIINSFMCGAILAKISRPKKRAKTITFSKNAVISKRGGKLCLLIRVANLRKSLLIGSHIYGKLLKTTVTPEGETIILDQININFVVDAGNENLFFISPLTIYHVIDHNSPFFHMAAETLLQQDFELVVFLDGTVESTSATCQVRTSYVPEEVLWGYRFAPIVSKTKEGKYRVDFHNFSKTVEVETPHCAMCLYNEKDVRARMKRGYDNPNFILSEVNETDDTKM
Arbovirus anti: antivirals against arbovirus infection, primary screen, cell-based, full library, 10K replicate subset; inhibition, % at 10 µM; AID 1251, 2008; arbovirus infection cell-based antiviral screen; hit rate 0.37% among 200,000; in the data active = inhibition above about 30%
HMGR II inh: inhibitors of E. faecalis class II HMGR, primary screen, biochemical, Enterococcus faecalis; HMG-CoA reductase (Enterococcus faecalis, mvaE); purified E. faecalis HMGR, NADPH absorbance 340 nm kinetic; inhibition, % at 10 µM; hit rate 0.41% among 190,000;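 active = inhibition above a set limit, the median over all tested compounds plus 3 SD, cut at about 9.5% in these data; inconclusive = no clear call, values can overlap the other calls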;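 note: enzyme runs in reverse so mevalonate oxidation gives rising NADPH absorbance; 0% = complete reaction with DMSO and 100% = background rate lacking mevalonate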
HSV replic up: enhancers of HSV replication in host cells, fold increase, host cell viability | HSV replication augmentation in cells | maximum fold increase | hit rate 0.005% among 220,000; in the data active = maximum fold increase above about 1.5; inconclusive = no clear call, values can overlap the other calls; tested in PC3 cells
ROMK retest: ROMK channel modulator hit retest, confirmation, cell-based, thallium flux, duplicate, resupplied hits; normalized thallium flux (F/F0 slope) at 10 µM; hit rate 54% among 3,000; shares compounds with ROMK primary; AID 1917, 2009; fluorescence ratio; stronger effect = lower value;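 active = Flux at 10 µM at least 3 SD below or above vehicle control mean in one or both replicates; inconclusive = no clear call, values can overlap the other calls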
Numbers without * were called inactive; i = inactive; ? = inconclusive; · = not tested or not shown; ! = not active in a repeat.

SMILES	m-calpain inh	ROMK primary	Arbovirus anti	HMGR II inh	HSV replic up	ROMK retest
CN(C)c1nc(Oc2ccc(C(=O)OCC(=O)Nc3ccccc3)cc2)nc(N(C)C)n1	18	·	9	0	i	0.08
O=C(/C=C/c1cccc(Br)c1)N1CCN(c2ccccn2)CC1	-2	-0.36	-4	-4	i	·
Cc1cc(C(C)(C)C)cc(S(=O)(=O)Nc2cccc(C(=O)O)c2)c1C	-32	4.7*	-9	-4	i	0.079
Nc1cc(Cl)ccc1Oc1ccccc1	-6	·	-6	2	i	·
CCCCCC(=O)Nc1ccc(-c2csc(N)n2)cc1	-19	0.079	-11	-2	i	·
CNS(=O)(=O)c1ccc(NS(=O)(=O)c2ccccc2F)cc1	-6	-0.69	7	0	i	·
CN1CCC2(CC1)C1CN(C)CC=C1C(C#N)=C(N)C2(C#N)C#N (configuration not stated)	-64	-3.4*!	5	-11	?	0.057*
CCOc1ccc(NC(=O)c2ccc3snnc3c2)cc1	-2	-0.035	-4	0	i	·
CCOC(=O)N1CCN(c2ccc(Cl)c(Cl)c2)CC1	18	·	8	-3	i	·
CCOC(=O)C(C)Oc1cccc2c(=O)n(CC(=O)NCc3ccc(F)cc3)ccc12 (configuration not stated)	4	3.6*	·	·	i	0.088
CCOC(=O)C(C)Oc1cccc2c(=O)n(CC(=O)NCc3ccccc3)ccc12 (configuration not stated)	-3	1.9	·	·	i	·
O=S1(=O)CCC(NC(=S)SCCOc2ccccc2)C1 (configuration not stated)	-1	-5*	-8	1	i	0.068*
O=C(COC(=O)Cc1ccc(Cl)cc1)Nc1cc(S(=O)(=O)N2CCOCC2)ccc1N1CCCC1	-4	-4.3*	1	0	i	0.061*
O=C(C[n+]1cccc(CNC(=O)c2ccc(OC(F)F)cc2)c1)Nc1cccc(C(F)(F)F)c1	-8	-3.1*	-9	-1	i	0.053*
CC(=O)c1sc(NC(=O)c2c(F)cccc2F)nc1-c1ccccc1	33	-12*	16	0	i	0.078
CC1(C)CC(NC(=S)NCc2ccc3c(c2)OCO3)CC(C)(C)N1	8	0.0059	5	5	i	·
CCCOCC(O)CC(Cc1ccccc1)C(=O)NN (configuration not stated)	-24	0.052	·	·	i	·
COC(=O)c1cn(NC(=O)Cc2ccccc2Br)c(=O)c2ccccc12	9	0.26	-1	-2	i	·
COc1ccccc1N1CCN(CCNC(=O)Nc2cccc(C)c2C)CC1	10	-2.8*	-33	-6	·	0.059*
O=C(N/N=C/C=C\c1ccc([N+](=O)[O-])cc1)c1cccnc1	-24	·	·	·	i	·
Clc1cccc(CSc2ccc(-c3cccnc3)nn2)c1	-33	·	-29	0	·	·
COC(=O)C1=C(C)N(Cc2ccco2)C(=O)N[C@@H]1c1ccco1	·	·	·	·	i	·
O=C1CC(=O)N(CCc2ccccc2)C(=O)N1CCc1ccccc1	-24	0.36	24	-1	i	·
Cc1cccc(C)c1Nc1nnc(SCc2nc3ccccc3c(=O)[nH]2)s1	16	-0.56	3	-2	i	·
COc1ccc(CNC(=O)N2CCN(c3ccc(F)cc3)CC2)cc1Cl	7	-3*	0	3	i	0.075
SMILES	m-calpain inh	ROMK primary	Arbovirus anti	HMGR II inh	HSV replic up	ROMK retest
Cc1ccc(CN=C2Nc3ccccc3CS2)cc1	18	·	10	2	i	·
COc1ccc(C(=O)/C=C/C(=O)N(CC(=O)NC2CCCCC2)Cc2cccs2)c(O)c1	-45	-0.14	-34	-6	i	·
Brc1ccc(NC2=Nc3ccccc3CC2)cc1	-1	·	-7	-6	i	0.08
CC1CC(C)CN(CC(=O)N2CCOCC2)C1 (configuration not stated)	-30	-0.99	-3	-5	i	·
O=C(N/N=C/c1cc([N+](=O)[O-])ccc1O)NC12CC3CC(CC(C3)C1)C2	-42	-0.8	-14	1	i	·
O=C(NN1C(=O)c2ccccc2C1=O)c1ccc2c(c1)C(=O)N(CC1CCCO1)C2=O (configuration not stated)	10	0.24	·	·	i	·
CCN(CC)C(=S)NC(=O)c1ccc(F)cc1	-21	0.71	2	0	i	·
O=C(c1cc(-c2ccccc2)n[nH]1)N1CCc2c([nH]c3ccccc23)C1c1ccccn1 (configuration not stated)	-186	0.27	-8	1	i	·
COCC(C)n1c(C)cc(C(=O)COC(=O)CNC(=O)c2ccccc2)c1C (configuration not stated)	-17	0.35	-6	0	i	·
O=[N+]([O-])c1ccc(OCC(O)CNC2CCCC2)cc1 (configuration not stated)	8	·	·	·	i	·
COc1ccc(S(=O)(=O)N2CCC[C@H]2C(=O)NCc2ccc(Cl)cc2)cc1	6	·	·	·	i	·
O=C(Nc1cccc(S(=O)(=O)N2CCCCCC2)c1)c1ccc2c(c1)OCO2	37	-3.6*	5	-3	i	0.077
COc1ccc(C(=O)/C(=C\c2ccco2)N2C=CC=CC2=C(C#N)C#N)cc1	-82	·	-31	-5	i	0.038*
COc1cc(/C=C2/C(=O)ON=C2c2ccccc2)ccc1O	-11	-6.8*	-1	-3	i	0.044*
CCOC(=O)c1sc(N)c(C(=O)OCC)c1C	-6	·	·	·	i	·
Cc1ccc(C(=O)Nc2ccccc2-c2ccccc2)o1	-5	-0.42	-5	-6	i	·
NC(=O)/C(=C/c1cccnc1)NC(=O)c1ccccc1	-17	·	·	·	i	·
CCOC(=O)N/N=C/c1ccccc1F	14	-14*	3	-2	·	0.075
CC(C)CN(CC(C)C)CC(O)COc1ccccc1Br (configuration not stated)	3	-0.48	-5	-12	i	·
N#Cc1c2n(c3c(=O)[nH]cnc13)CCCC2	-1	·	1	-7	i	·
COc1ccc(-c2cc(C(=O)Nc3cc(S(=O)(=O)N4CCOCC4)ccc3N3CCOCC3)c3ccccc3n2)cc1	-153	1.8*	3	4	i	0.065*
COc1ccccc1OCC(=O)N/N=C1/C=C(C)CC1	9	0.13	2	-7	i	·
CN(O)/C=N/C(=S)Nc1ccc(Cl)cc1Cl	-11	2.4*	-4	-1	i	0.08
COc1ccc(NC(=O)COc2ccc(/C=N/NC(=O)c3cccnc3)cc2OC)cc1	-38	·	-1	-6	i	·
